Screens deposited in PubChem by National Center for Advancing Translational Sciences (NCATS).
ATXN viability: cell viability loss in ATXN counter-screen. hit rate 0.49% among 400,000. Potency, µM (top dose mostly 56.7 µM), hits mostly cytotoxic. S2 cells (HEK-293 line with an ATXN2-luciferase reporter) viability, CellTiter-Fluor protease fluorescence, 24 h; note: nearly all actives have a fitted effect of over 40% in size
Gal4-VP16 FLuc: Gal4-VP16 reporter inhibition counter-screen. AID 2546. hit rate 3.5% among 310,000. Drosophila S2 Gal4-VP16 UAS-luciferase, luminescence, 20 h. Potency, µM (titrated, usually from 53.6 µM), for inactives: at the highest dose activity, negative = inhibition, hits mostly inhibitors;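 note: Gal4-VP16 expression switched on by copper sulfate through the metallothionein promoter; % is set by controls: 0 for no effect and ±100 for the full control effect; nearly all actives have a fitted effect of over 50% in size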
HepG2 tox: counter-screen for TGF-b inhibitors: cytotoxicity in HepG2 cells; HepG2 CAGA-GFP viability, ATP luminescence, 18 h; Potency, µM (series often up to 46.1 µM), for the others: top-dose activity change, negative = cytotoxicity, actives largely listed as cytotoxic; hit rate 0.76% among 410,000
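HepG2 CAGA-GFP cells (1000/well, DMEM with 1% FBS) received compound, then TGF-beta at 500 pg/mL final, and were incubated 18 hours at 37 degrees C. Viability was read by CellTiter-Glo luminescence. Media-only wells were set as complete cell-killing and DMSO as no toxicity.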
TGFb inhibitor: blocks TGF-b signaling. HepG2 CAGA-GFP TGF-b/SMAD3 reporter, GFP fluorescence, 18 h; TGF-beta stimulated, 500 pg/mL final. Potency, µM (highest dose often 46.1 µM), for the others: top-dose activity, negative = inhibition, actives largely listed as inhibitors. hit rate 1.2% among 410,000. AID 588855; note: % is set by controls: 0 for no effect and ±100 for the full control effect; nearly all actives have a fitted effect of over 65% in size
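Per well, imaged GFP fluorescence of HEPG2 CAGA-GFP cells gives the signal; cells get compound, then TGF-beta (500 pg/mL final), 18 h at 37 degrees C; %Activity versus -TGF-beta and +DMSO controls.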
ATXN2 expr inh: inhibitors of ATXN2 expression; hit rate 0.72% among 360,000; Potency, µM (highest dose often 57 µM), for the others: at the highest dose activity change, negative = inhibition, actives largely listed as inhibitors; HEK-293 ATXN2-luciferase reporter, luminescence, 24 h; note: % is set by controls: 0 for no effect and ±100 for the full control effect; nearly all actives have a fitted effect of over 55% in size
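qHTS (up to 57 uM final) was run with 24 h compound exposure of reporter cells at 37 °C. Each well was multiplexed: SteadyGlo luminescence measured ATXN2-luciferase expression after a fluorogenic Gly-Phe-AFC viability readout (25 uM final).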
RORgamma inh: ROR gamma (mouse) transcription inhibition; hit rate 5.4% among 310,000; AID 2551; Drosophila S2 Gal4-RORgamma UAS-luciferase reporter, 20 h; Potency, µM (doses to about 53.6 µM), for inactives: at the highest dose activity change, negative = inhibition, usual class: inhibitors; note: % is set by controls: 0 for no effect and ±100 for the full control effect; nearly all actives have a fitted effect of over 60% in size
Target sequence (P51450 whole entry, looked up, the tested form may be a part): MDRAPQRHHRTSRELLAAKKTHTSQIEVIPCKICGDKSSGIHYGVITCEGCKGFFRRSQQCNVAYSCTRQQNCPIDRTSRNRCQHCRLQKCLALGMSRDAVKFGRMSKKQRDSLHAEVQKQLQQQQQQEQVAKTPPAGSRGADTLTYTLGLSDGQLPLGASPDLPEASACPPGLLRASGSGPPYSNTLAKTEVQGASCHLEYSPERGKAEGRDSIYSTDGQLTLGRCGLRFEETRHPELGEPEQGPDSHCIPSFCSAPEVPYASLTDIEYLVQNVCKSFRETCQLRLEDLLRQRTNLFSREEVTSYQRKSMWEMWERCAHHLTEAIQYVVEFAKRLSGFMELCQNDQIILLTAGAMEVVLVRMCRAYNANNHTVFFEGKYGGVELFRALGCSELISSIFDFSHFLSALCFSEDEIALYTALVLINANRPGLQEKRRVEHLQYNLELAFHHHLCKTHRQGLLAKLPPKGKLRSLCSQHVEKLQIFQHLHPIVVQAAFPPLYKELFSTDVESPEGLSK
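In this cell-based reporter format, copper sulfate (700 uM final) drives Gal4–ROR gamma fusion expression from a metallothionein promoter in Drosophila Schneider cells; compounds preincubated 1 hr, reporter read after 20 hr at ambient temperature.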
Starred values were filed as active, the others as inactive; [ ] = dose if it differs, or a comment. Rows were chosen to be rich in hits. Some 6.3% of all compounds tested hit in one or more screens of this group. Calls come from the whole dose curve; as a rule, active = well fitted curve in the direction sought with a large enough effect; inconclusive = small, poorly fitted or top-dose-only effect, or another doubt; inactive = no such curve, though single readings can be large; an effect the other way counts as inactive or inconclusive. Potency is the fitted concentration of half-maximal effect.

What do the screens show for `CC(C)(C)CC(C)(C)c1ccc(OCC(=O)Nc2ccc(S(=O)(=O)Nc3ncccn3)cc2)cc1`?
ATXN viability: inconclusive; HepG2 tox: -22%; TGFb inhibitor: -6%; ATXN2 expr inh: -2%

What do the screens show for `CC1=NN(C(=O)COc2ccc(C)c(C)c2)C(O)(c2ccccc2)C1` (centres undefined)?
ATXN viability: inconclusive; Gal4-VP16 FLuc: 11µM*; HepG2 tox: -13%; TGFb inhibitor: -23%; ATXN2 expr inh: -6%; RORgamma inh: 10µM*

Results for COc1ccccc1-c1cc(C(=O)N/N=C/c2ccc(C)s2)c2ccccc2n1 ?
ATXN viability: inactive; Gal4-VP16 FLuc: 4.5µM*; HepG2 tox: -27%; TGFb inhibitor: -2%; ATXN2 expr inh: 133%; RORgamma inh: 2.8µM*

Results for CCCOc1ccc(C(=O)NC(=S)NCc2cccnc2)cc1 ?
ATXN viability: inactive; Gal4-VP16 FLuc: 13µM*; HepG2 tox: -21%; TGFb inhibitor: -18%; ATXN2 expr inh: 5%; RORgamma inh: inconclusive

Results for Cc1ccc(N(C)S(=O)(=O)c2cccc(C(=O)NC3=NCCS3)c2)cc1 ?
ATXN viability: inactive; Gal4-VP16 FLuc: inconclusive; HepG2 tox: -33%; TGFb inhibitor: 13%; ATXN2 expr inh: -5%; RORgamma inh: inconclusive

What do the screens show for `Cc1cc(C)nc(SCC(=O)Nc2ccnc3ccccc23)n1`?
ATXN viability: inactive; Gal4-VP16 FLuc: 0.89µM*; HepG2 tox: -11%; TGFb inhibitor: -17%; ATXN2 expr inh: 0%; RORgamma inh: 2.2µM*

What do the screens show for `Cc1cccc(NC(=O)NCCc2ccc(Cl)cc2)c1`?
ATXN viability: inactive; Gal4-VP16 FLuc: 17%[10 µM]; HepG2 tox: -31%; TGFb inhibitor: 7%; ATXN2 expr inh: 7%; RORgamma inh: 15%

What do the screens show for `Cc1cc(C)cc(NC(=S)NCCN2CCOCC2)c1`?
ATXN viability: inconclusive; HepG2 tox: -22%; TGFb inhibitor: -4%; ATXN2 expr inh: 0%

How did C=CCNC(=S)N/N=C/c1ccc(C)cc1C do in these assays?
ATXN viability: inactive; Gal4-VP16 FLuc: inconclusive; HepG2 tox: 29%; TGFb inhibitor: inconclusive; ATXN2 expr inh: -18%; RORgamma inh: 0.45µM*

What do the screens show for `CC(C)c1ccc(CNC(=O)C(=O)Nc2nccs2)cc1`?
ATXN viability: inactive; Gal4-VP16 FLuc: 21%[10 µM]; HepG2 tox: 5%; TGFb inhibitor: 3%; ATXN2 expr inh: -5%[11.3 µM]; RORgamma inh: -36%

Results for Cc1ccc2nc(N(Cc3cccnc3)C(=O)C3CCCCC3)sc2c1 ?
HepG2 tox: -4%; TGFb inhibitor: -1%

What do the screens show for `Cc1ncc2c(c1CNC(=O)c1ccc3c(c1)OCO3)CCN(C(=O)c1coc3c1C(=O)CCC3)C2`?
ATXN viability: inactive

How did CN(C)c1ccc(-c2nc3ncc(Cl)c(N4CCN(CC(=O)Nc5nccs5)CC4)c3[nH]2)cc1 do in these assays?
ATXN2 expr inh: 14%

Results for Cc1ccc(C)c(CN2C(=O)c3ccccc3S(=O)(=O)c3ccc(C(=O)NCCCN4CCCC(C)C4)cc32)c1 (centres undefined) ?
HepG2 tox: 11µM*

What do the screens show for `S=c1[nH]nc(-c2ccncc2)n1CC1CCCO1` (centres undefined)?
ATXN viability: inactive; Gal4-VP16 FLuc: -5%; HepG2 tox: 0%; TGFb inhibitor: 6%; ATXN2 expr inh: -18%; RORgamma inh: -61%

Results for O=C(NC(=S)N1CCOCC1)C12CCC3CC(CC(C3)C1)C2 ?
ATXN viability: inactive; Gal4-VP16 FLuc: 1.8µM*; HepG2 tox: -4%; TGFb inhibitor: -3%; ATXN2 expr inh: -10%; RORgamma inh: 1.3µM*

What do the screens show for `C=CCOc1c(Cl)cc(C(=S)N2CCCC2)cc1OCC`?
ATXN viability: inactive; Gal4-VP16 FLuc: inconclusive; HepG2 tox: -14%; TGFb inhibitor: -19%; ATXN2 expr inh: -25%; RORgamma inh: 13µM*
